Values without a mark were called inactive. Rule as the data show it: active = remaining activity below about 50%; inactive = the rest.
The compounds below were run against Phospholipase D2 (Homo sapiens) (UniProt O14939) (assay: cellular phospholipase D2 activity inhibition – cell-based, HEK293, single concentration (AID 602143;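 also: tested at 200 nM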)). Settings: HEK293 cellular PLD2 activity, percent of control; hits give low values.
Sequence of Phospholipase D2 (Homo sapiens) (O14939 whole entry, looked up): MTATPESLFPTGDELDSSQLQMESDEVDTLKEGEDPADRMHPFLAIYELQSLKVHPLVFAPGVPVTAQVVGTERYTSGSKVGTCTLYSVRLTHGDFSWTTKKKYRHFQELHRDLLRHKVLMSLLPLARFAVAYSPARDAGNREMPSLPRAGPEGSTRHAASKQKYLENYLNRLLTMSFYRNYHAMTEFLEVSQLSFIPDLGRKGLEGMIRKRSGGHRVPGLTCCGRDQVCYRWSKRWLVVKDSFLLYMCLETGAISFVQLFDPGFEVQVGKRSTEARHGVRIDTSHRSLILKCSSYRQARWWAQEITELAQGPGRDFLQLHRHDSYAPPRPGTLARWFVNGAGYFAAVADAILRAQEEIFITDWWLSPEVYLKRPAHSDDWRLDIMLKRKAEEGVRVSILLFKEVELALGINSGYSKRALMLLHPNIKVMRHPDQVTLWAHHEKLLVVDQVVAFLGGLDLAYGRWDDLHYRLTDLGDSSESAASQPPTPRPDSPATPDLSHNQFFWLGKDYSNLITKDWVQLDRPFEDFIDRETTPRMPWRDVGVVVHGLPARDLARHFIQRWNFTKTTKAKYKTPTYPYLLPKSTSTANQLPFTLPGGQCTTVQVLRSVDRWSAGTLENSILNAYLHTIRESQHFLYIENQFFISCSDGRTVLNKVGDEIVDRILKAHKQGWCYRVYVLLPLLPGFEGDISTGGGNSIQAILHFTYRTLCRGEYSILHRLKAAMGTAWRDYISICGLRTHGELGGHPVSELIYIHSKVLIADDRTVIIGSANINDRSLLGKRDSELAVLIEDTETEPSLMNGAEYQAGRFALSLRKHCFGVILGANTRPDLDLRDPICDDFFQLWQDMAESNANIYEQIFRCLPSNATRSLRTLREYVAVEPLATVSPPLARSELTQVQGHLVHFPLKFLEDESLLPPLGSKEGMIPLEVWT
Sequence of Phospholipase D2 (Homo sapiens) (O14939 whole entry, looked up): as above

Row | Structure (SMILES) | remaining activity [%]
1 | O=c1[nH]c2ccccc2n1C1CCN(CCNS(=O)(=O)c2ccc(OC(F)(F)F)cc2)CC1 | 81
2 | Nc1ccc(C(=O)NCCN2CCC(n3c(=O)[nH]c4ccccc43)CC2)c(F)c1 | 60.4
3 | O=C(NCCN1CCC(n2c(=O)[nH]c3ccccc32)CC1)c1ccc(-c2ccccc2)o1 | 68.6
